An excerpt weighted towards active compounds, which were near 6.3% of everything screened.
NADH coupling: inhibitors of enzymes used to reach an NAD/NADH endpoint; IC50, µM (top dose mostly 10 µM), without a hit: at the top dose inhibition; coupled PK/LDH NADH assays, four targets; hit rate 0.02% among 65,000;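 active means single-dose screening hits from any of four coupled enzyme assays that gave an IC50 when retested across doses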;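 further: the DPM-DC format reads NADH fluorescence rather than 340 nm absorbance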
Spn MK inh: blocks S. pneumoniae mevalonate kinase | purified MK, PK/LDH-coupled NADH absorbance 340 nm | inhibition, % at 10 µM | hit rate 0.48% among 65,000 | AID 555;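 active means ranked among the strongest by inhibition in the single 10 µM screen, a fixed top-ranked set picked for dose follow-up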
PMK inhibit: blocks S. pneumoniae phosphomevalonate kinase | purified PMK, PK/LDH-coupled NADH absorbance 340 nm | inhibition, % at 10 µM | hit rate 0.49% among 65,000 | AID 539;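 active means top-ranked compounds by inhibition in the single 10 µM screen, taking a fixed number of the strongest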;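 further: 0% = full reaction with DMSO carrier and 100% = background rate without enzyme reaction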
Spn DPM-DC inh: inhibitors of Streptococcus pneumoniae diphosphomevalonate decarboxylase; purified DPM-DC, PK/LDH coupled NADH fluorescence; calls only at 10 µM; hit rate 0.49% among 65,000;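 active means the 320 compounds with the highest percent inhibition in the single-dose primary screen, excluding strongly autofluorescent ones, cut at about 32% in these data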;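 further: kinetic rate of NADH fluorescence loss reporting ADP formed by the decarboxylase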
Autofluor 339: intrinsic fluorescence of library compounds, ex339/em460 – biochemical, MLSMR library, data from DPM-DC assay, artefact control, profiling panel. fluorescence fold increase at 10 µM. hit rate 5.5% among 65,000. compound autofluorescence, ex339/em460 nm, NADH buffer; active compounds read high; 1 = no-compound wells, NADH background. AID 709;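 active means at 10 µM, mean starting fluorescence two-fold or more over control wells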;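 further: signal is the first read of a kinetic run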
A340 absorber: absorbance at 340 nm | 65,000 tested, under 10 active | compound absorbance at 340 nm, fold over control | AID 708 | fold change at 10 µM;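 active means at 10 µM dose, initial 340 nm absorbance at least 2 fold that of control wells; inactive means change under 2 fold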;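 further: initial absorbance extrapolated from kinetic A340 decline of NADH oxidation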
An asterisk follows results filed as active; i = inactive; nt = not tested or not shown; + = active, no number.

SMILES	NADH coupling	Spn MK inh	PMK inhibit	Spn DPM-DC inh	Autofluor 339	A340 absorber
COc1ccc(-c2cc(C(F)F)n3ncc(C(=O)N4CCN(C(=O)c5ccco5)CC4)c3n2)cc1	14%	11	17	nt	2.1*	1.1
COc1ccc(-c2cc(C(F)(F)F)nc(S(=O)(=O)CCC(=O)N3CCOCC3)n2)cc1	17%	14	10	i	2.8*	1.3
CCn1cc(C(=O)OCC(=O)NCc2ccc3c(c2)OCO3)c(=O)c2ccc(C)nc21	1%	2	1	i	1	1
Cc1cc(C)c2c(n1)nn1c(C)c(CCC(=O)NCc3ccco3)c(C)nc21	10%	9	10	nt	2.1*	1.1
S=c1[nH]nc(CSc2nc3ccccc3s2)o1	9%	9	15	i	1	1
Cc1cc(N2CCN(C)CC2)nc2ccc(NC(=O)CCC(=O)NCc3ccco3)cc12	13%	7	6	i	3.5*	1.1
COc1ccc(CCNC(=O)CSc2nnc(CNC(=O)c3ccccc3F)o2)cc1OC	4%	4	7	i	1.1	1.1
Cc1ccc(C)c(S(=O)(=O)C(C#N)c2nc3ccccc3nc2N2CCOCC2)c1 (stereo not drawn)	3%	7	0	i	1.2	1.1
Cc1ccc2nc3ccc(N4CCN(C)CC4)nn3c(=O)c2c1	6%	0	7	i	2.3*	1.1
COc1ccc(N2CCCn3c2nc2c3c(=O)n(Cc3ccccc3F)c(=O)n2C)c(OC)c1	3%	3	6	i	1.2	1
CCCC(=O)N1CCN(c2ccc(NC(=O)c3cc4ccccc4o3)cc2)CC1	11%	13	15	i	1	1.1
CC(C)c1cc(N2CCN(C(=O)c3ccco3)CC2)n2c(nc3ccccc32)c1C#N	9%	5	13	nt	2.1*	1.1
Clc1cc(Br)ccc1OCCOCCN1CCOCC1	15%	44*	1	i	1.1	1
N=c1n(CCN2CCOCC2)c2ccccc2n1CC(=O)c1ccc(Cl)c(Cl)c1	9%	2	26*	i	1.1	0.98
Fc1cccc(Cl)c1CSc1nnc(COc2cccc3cccnc23)o1	0%	0	0	i	1.1	1
CN(C)C(=O)CSc1cccc2cccnc12	7%	7	6	nt	3.9*	1
O=C(CN1C(=O)c2cccc3cccc1c23)N1CCN(c2cccc(Cl)c2)CC1	16%	8	10	i	2.4*	1
CC1=C(C(=O)OCCOc2ccccc2)C(c2ccc(C)o2)C2=C(CC(C)(C)CC2=O)N1 (stereo not drawn)	6%	6	3	i	1.2	1.1
Cn1ccnc1SCC(=O)N(C1CCCCC1)C1CCCCC1	8%	8	16	i	1.1	1
CCCCNC(=O)c1cc2c(=O)n3cccc(C)c3nc2n(Cc2ccncc2)c1=N	6%	4	8	nt	3.7*	1.1
CCOc1ccccc1N1CCN(S(=O)(=O)c2cccc3nsnc23)CC1	2%	9	5	i	1	0.99
Cc1sc2nc3ccc(N4CCCCC4)nn3c(=O)c2c1C	4%	4	7	i	2.4*	1.1
COCCNC(=O)CSc1nc2cc(OC)c(OC)cc2c(=O)n1CCC1=CCCCC1	5%	1	13	i	1.1	1
CCOC(=O)C1CCN(C(=O)Nc2ccc3oc(C)nc3c2)CC1	6%	10	7	i	1.1	1
CN1C(=O)c2cccc(NC(=O)Cc3ccccc3)c2C1=O	3%	4	0	i	1.4	1
SMILES	NADH coupling	Spn MK inh	PMK inhibit	Spn DPM-DC inh	Autofluor 339	A340 absorber
COC(=O)C1=C(N)OC2=C(C(=O)CC(C)(C)C2)C1c1cccs1 (stereo not drawn)	1%	4	0	i	1.1	1.1
COc1ccccc1N1CCN(CC(O)c2ccc3cc[nH]c3c2)CC1 (stereo not drawn)	2%	0	6	i	1.1	0.99
O=C(CN(C(=O)CNC(=O)c1ccco1)c1ccc(Cl)c(Cl)c1)NC1CCCCC1	9%	15	11	i	1.1	0.98
Cc1oc2cc(O)ccc2c(=O)c1-c1cnn(-c2ccccc2)c1	5%	7	8	nt	2.5*	1
O=C1CC(c2cccc(Cl)c2)CC(O)=C1C=NCCCO (stereo not drawn)	5%	8	8	i	1.1	0.98
CCC(C)(C)NC(=O)CN(C(=O)c1snc(C(N)=O)c1N)c1ccc2c(c1)OCO2	4%	0	0	i	1.1	1
CCCCCn1c(=NC(C)=O)c(C#N)cc2c(=O)n3cccc(C)c3nc21	5%	0	10	nt	3.6*	1.1
COc1cc(CCC(=O)N2CCN(c3ccc(N4CCOCC4)nn3)CC2)cc(OC)c1OC	12%	8	15	nt	2.2*	1
COc1ccc2nc(NC(=O)C3CCCN(S(=O)(=O)c4cccc5nonc45)C3)sc2c1 (stereo not drawn)	28%	70*	15	i	1	1
CCc1ccc(NC(=O)CNS(=O)(=O)c2c(C)noc2C)cc1	6%	4	14	i	1.1	0.99
CNc1nnc(-c2cccc(N(C)C)c2)s1	3%	4	0	i	2.9*	1
COC(=O)c1cc(NCc2c(F)cccc2Cl)ccc1N1CCOCC1	16%	4	10	+	2.6*	1
O=C(CSc1nnc(-c2ccccc2O)o1)Oc1ccc(OCc2ccccc2)cc1	2%	2	2	nt	4*	1.1
CCOC(=O)c1c(NC(=O)c2ccn(CC)n2)sc2c1CCCC2	13%	4	0	nt	2.7*	1
CCOc1ccc(-c2nnc(-c3ccncc3)o2)cc1	20%	14	8	+	2*	1
O=C(Cc1cc(=O)oc2cc(O)ccc12)NCC1CCC(C(=O)O)CC1 (stereo not drawn)	4%	8	0	nt	3.9*	1.1
C=C(C)n1c(=O)[nH]c2ccccc21	9%	8	9	i	1	1
CCC(NC(=O)NCc1cccnc1)(C(F)(F)F)C(F)(F)F	3%	5	3	i	1.1	1
COCCCNC(=O)CN(c1cccc(Cl)c1)S(C)(=O)=O	1%	3	0	i	1.1	0.99
Cc1cccc(NC(=O)Cn2c(=O)oc3ccccc32)c1	8%	7	17	i	1.1	0.97
COc1ccc(CN2CCN(C(=O)c3cc(OC)c(OC)c(OC)c3)CC2)cc1OC	21%	62*	0	i	1.1	1.1
CCOC(=O)c1cnc2sc3c(n2c1=O)CCCC3	9%	3	15	nt	5*	1.1
CC(CN1CCCC1)OC(=O)COc1ccccc1 (stereo not drawn)	6%	0	19	i	1.1	1
CN(C)S(=O)(=O)c1ccc(S(=O)(=O)N(Cc2ccccn2)Cc2ccco2)cc1	5%	9	7	i	1.2	1
CN(C)c1oc(-c2ccc(OCc3ccc(Cl)cc3)cc2)nc1C#N	6%	5	1	i	3.3*	1.1
COc1nc(-c2ccc(Cl)cc2)ccc1-c1noc(-c2ccco2)n1	8%	7	0	i	1.7	1.1
Cc1ccc(-c2cn3nc(C)c(C)nc3n2)cc1	4%	8	12	nt	2.9*	1
